# Rows were chosen to be rich in hits. Some 19% of all compounds tested hit in one or more screens of this group.
# TDP1 cell CPT: growth inhibition of DT40 Tdp1-/-;hTDP1 cells with camptothecin (screen for TDP1 inhibitors) | chicken DT40 Tdp1-/-;hTDP1 cells + 20 nM CPT, ATP luminescence, 48 h | Potency, µM (top dose mostly 46.2 µM), inactives show top-dose activity change, negative = growth inhibition, most hits filed as inhibitors | 420,000 compounds, 12% hits; also: potency is read from the fitted curve at half-maximal effect; nearly all actives have a fitted effect of over 55% in size
#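 Cell growth measured by CellTiter-Glo luminescence after a minimum 48 h, 37 C compound exposure with 20 nM CPT in Tdp1-knockout DT40 cells stably expressing hTDP1, seeded 400/well; qHTS titration format.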
# IL-1B inflam inh: inflammasome signaling inhibition, IL-1 beta readout. THP-1 LPS/ATP IL-1B secretion, AlphaLISA, 16 h; hits give low values. activity change, % at 57.5 µM. 360,000 compounds, 4.7% hits. AID 743279; in the data active = activity change below about -50%; inconclusive = mostly about -30% to -49%
#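 THP-1 cells pretreated 1 hr with compounds (up to 57.5 uM final), then stimulated with LPS (250 ng/mL final) plus ATP (1.25 mM final); secreted IL-1B measured by AlphaLISA after 16 hr, decreased signal indicating inhibition.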
# HT1080 IDH1KD tx: kills HT-1080 cells with IDH1 knockdown | HT-1080 IDH1 knockdown viability, ATP luminescence, 48 h | Potency, µM (titrated, usually from 46.1 µM), inactives show top-dose activity, negative = toxicity, actives largely listed as cytotoxic | 360,000 compounds, 2% hits | AID 686971;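 also: potency is read from the fitted curve at half-maximal effect; 0% = DMSO wells and -100% = cell-free medium wells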
#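 CellTiter-Glo luminescence after 48 h compound exposure at 37 degrees C of IDH1-knockdown HT-1080 cells in 5% FBS RPMI. %Activity scaled between DMSO wells and cell-free media wells, with curves fitted and assigned curve classes.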
# HT1080-NT tox: kills 2HG-producing HT-1080-NT fibrosarcoma cells | 360,000 compounds, 1.6% hits | HT-1080-NT fibrosarcoma viability, CellTiter-Glo ATP luminescence, 48 h | Potency, µM (highest dose often 46.1 µM), for inactives: at the highest dose activity, negative = less viability, usual class: cytotoxic;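 also: NT is the 2HG producing partner of a matched IDH1 knockdown line; potency is read from the fitted curve at half-maximal effect; 0% = DMSO-treated cells and -100% = media-only wells without cells; nearly all actives have a fitted effect of over 55% in size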
#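 Read-out is CellTiter-Glo luminescence after 10 minutes at room temperature, following 48 hours' compound treatment of HT-1080-NT cells (750 cells/well, RPMI, 5% FBS, 37 degrees C).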
# TDP1 cell noCPT: qHTS for Inhibitors of human tyrosyl-DNA phosphodiesterase 1 (TDP1): qHTS in cells in absence of CPT; DT40 Tdp1-/- hTDP1 cells, no CPT, ATP luminescence, 48 h; Potency, µM (titrated, usually from 46.2 µM), for inactives: at the top dose activity change, negative = growth inhibition, actives largely listed as inhibitors; 420,000 compounds, 15% hits; also: potency is read from the fitted curve at half-maximal effect; nearly all actives have a fitted effect of over 55% in size
#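 A cellular qHTS used chicken DT40 cells lacking endogenous Tdp1 but carrying stably transfected human TDP1. Compounds were applied without camptothecin, and cell growth kinetics were judged by ATP-dependent luminescence after ≥48 hr.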
# Active calls of the source: *; i = inactive; ? = inconclusive; · = not tested or not shown; [ ] = dose if it differs, or a comment. Unless noted, calls follow the shape of the dose curve; as a rule, active = well fitted curve in the direction sought with a large enough effect; inconclusive = small, poorly fitted or top-dose-only effect, or another doubt; inactive = no such curve, though single readings can be large; an effect the other way counts as inactive or inconclusive. Unless noted, % is scaled to controls: 0 for no effect and ±100 for the full control effect.
SMILES,TDP1 cell CPT,IL-1B inflam inh,HT1080 IDH1KD tx,HT1080-NT tox,TDP1 cell noCPT
COc1ccccc1NC(=O)CSc1nccn1Cc1ccccc1,-13.6%,0.0,0.3%,-2.2%,-26.4%
Cc1cc(C)cc(N(CC(=O)NCc2ccccc2Cl)S(=O)(=O)c2c(C)noc2C)c1,?,·,·,·,23.1µM*
Cc1ccc(-n2c(SCC(=O)NCC3CCCO3)nc3n[nH]c(C)c3c2=N)cc1Cl (centres undefined),9.2µM*,-17.8,-10.9%[9.24 µM],-21.5%,9.2µM*
Cc1ccc(S(=O)(=O)Nc2cccc(-n3cnnn3)c2)cc1,32.2%,3.5,-1.7%,8.8%,2.4%
Cc1cc(OCCCN2CCC(C(O)(c3ccccc3)c3ccccc3)CC2)ccc1Br,5.8µM*,-75.3*,?,16.4µM*,5.8µM*
OCCC1CN(Cc2ccc3cccc(F)c3n2)CCN1Cc1ccccc1 (centres undefined),-6.7%,0.0,-2.3%,-2.6%,0.2%
COc1cccc(CN(C)C(=O)COc2ccc(C(=O)c3ccc(Cl)cc3)cc2)c1OC,?,7.4,?,?,23.1µM*
COc1ccc(NC(=O)CCS(=O)(=O)c2ccc3c(c2)n(C)c(=O)c(=O)n3C)cc1Cl,8.2%,·,·,·,-12.6%
CC1CN(CCOCCOc2ccccc2-c2ccccc2)CC(C)O1 (centres undefined),?,12.8,-6.6%,-9.8%,23.1µM*
CCC(C(=O)NCc1cccc(Br)c1)n1nc(C)c2c(C)n(-c3ccccc3)nc2c1=O (centres undefined),23.1µM*,·,·,·,?
COc1ccc(/C(N)=N/OC(=O)c2c(-c3ccccc3Cl)noc2C)cc1OC,20.6µM*,-91.5*,16.4µM*,?,?
Nc1ccc2nc(-c3ccccc3)cnc2c1,0.2%,-3.8,-1.3%,6.0%,-23.0%
Cc1cccc(-c2ocnc2C(=O)Nc2ccccc2NC(=O)c2ccccn2)c1,0.92µM*,?,?,18.4µM*,0.291µM*
COc1ccccc1C(=O)NNC(=S)NC(=O)c1sc2ccccc2c1Cl,14.6µM*,5.8,?,-26.3%,8.2µM*
CC(C)(/C=N/NC(=O)CSCc1ccc(Cl)cc1)CCC#N,-4.9%,22.9,-21.1%,-17.9%,-1.8%
COc1cc(=O)n2c(c1C(=O)N(C)Cc1cscn1)CCN(C(=O)c1ccc(C)cc1C)CC2,6.6%,·,·,·,-6.3%
Cc1nccn1CC(=O)c1ccccc1,0.6%,-1.1,1.6%,4.4%,-4.9%
CSc1ncccc1C(=O)OC(C)C(=O)Nc1cccc(S(=O)(=O)N2CCOCC2)c1 (centres undefined),?,3.5,-2.3%,-1.8%,?
CC(C)[C@H](NC(=O)OC(C)(C)C)c1cc(C(=O)NCCc2c[nH]c3ccccc23)c(N)s1,16.4µM*,-1.8,-20.5%,-28.9%,20.6µM*
CCOc1ccc(CN2CCN(Cc3nc(C(C)C)cs3)CC2CCO)cc1 (centres undefined),?,-13.4,-16.5%,-2.8%,?
Cc1ccc(C)c(Cn2c(=O)n(CCCC(=O)NCc3ccco3)c(=O)c3sccc32)c1,23.1µM*,12.7,9.2µM*,?,11.6µM*
N#C/C(=C\c1cccc([N+](=O)[O-])c1)C(=O)Nc1cccnc1,-2.0%,37.8,-4.1%,-14.9%,-12.1%
CN(c1ccccc1)S(=O)(=O)c1cccc(C(=O)NCc2ccccc2CN2CCCC2)c1,?,-7.3,?,?,?
O=C(C(Sc1ccccc1)c1ccccc1)N1CCN(c2ccccc2)CC1 (centres undefined),?,?,-11.7%,-4.6%,?
Cc1cc(Cl)c(S(=O)(=O)N2CCSCC2)cc1OCC(=O)NC1CCCCC1,16.4µM*,-53.6*,-21.5%,?,18.4µM*
SMILES,TDP1 cell CPT,IL-1B inflam inh,HT1080 IDH1KD tx,HT1080-NT tox,TDP1 cell noCPT
Cc1ccc(C(=O)CC2(O)C(=O)N(C)c3ccc(Br)cc32)c(C)c1 (centres undefined),?,-3.6,5.7%,2.5%,-26.0%
Fc1ccc(-c2cn(-c3ccccc3)c3[n+]2CCS3)cc1,?,-13.5,-1.7%,?,23.1µM*
Cn1c(=O)c2c(-c3ccccc3)n(C3CCCCC3)cc2n(C)c1=O,18.4µM*,-13.2,17.1%,6.3%,9.2µM*
Cc1ccc(CN(Cc2ccco2)C(=O)c2ccc(Cl)cc2)o1,-27.4%,·,·,·,?
CCN1C(=O)C(O)(CC(=O)c2ccccn2)c2ccccc21 (centres undefined),5.8µM*,28.7,1.9%,2.6%,5.17µM*
CCCc1cc(=O)[nH]c(SCC(=O)Nc2nc(-c3ccccc3)cs2)n1,?,57.3,-4.7%,-11.6%,?
Cc1cccc(NC(=O)COc2ccccc2)c1,-23.4%,1.6,8.7%,21.3%,-0.5%
Cc1ccc(C)c(SCC(=O)Nc2cccc(S(=O)(=O)NC3=NCCCCC3)c2)c1,-26.7%,-10.6,-9.6%,-4.4%,?
CCOC(=O)C1(C)Oc2ccccc2C(c2ccc(OC)cc2)=C1C(=O)OC (centres undefined),?,-12.3,-3.2%,1.3%,?
CN1CCN(C2Cc3cc(F)ccc3Sc3ccc(Cl)cc32)CC1 (centres undefined),?,?,?,-23.7%,?
COc1ccccc1-c1nccc(Nc2ccc(F)cc2)n1,23.1µM*,·,·,·,?
O=C(NCCCN1CCCC1=O)[C@H](CSCc1ccccc1)N1Cc2ccccc2C1=O,-8.6%,-14.4,9.8%,8.6%,24.1%
O=c1[nH]c(=O)n(C2OC(CO)C(O)C2O)cc1F (centres undefined),0.146µM*,-13.4,0.92µM*,10.3µM*,0.0366µM*
CC(C)Cn1cc(-c2cccc3nccn23)cn1,0.1%,6.5,8.1%,5.5%,-1.1%
COc1ccc(NC(=O)Nc2c(C)n(C)n(-c3ccccc3)c2=O)cc1OC,13.6%,i,-4.1%,6.9%,18.7%
OCC[C@@H]1C[C@@H](O)[C@H](O)[C@@]2(CCCCO2)O1,-1.5%,7.2,7.9%,3.3%,-21.3%

# Assay outcomes as filed in PubChem BioAssay.
